Activity calls are given as the source filed them. The calls were made as follows: active = hit-call score of the fitted dose curve at least 0.9, where 1 is the maximum; inactive = score below 0.9.
Columns and labels:
[1] = ATG_CRE_CIS: Attagene CIS-FACTORIAL HepG2 Assay for human cAMP Responsive Element (CRE) binding protein 3 (AID 2282926); details: HepG2 CRE cis-reporter, Attagene multiplexed mRNA; actives raise or lower the signal
How it was run: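 Readout: fluorescently labelled reporter transcripts resolved by capillary electrophoresis after RT-PCR, taken 24 h post-dosing in transfected HepG2. Endogenous transcription factor activity drives each cis-element reporter; gain or loss of signal fitted relative to DMSO control.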

[2] = biological target: CCAAT/enhancer-binding protein beta (Homo sapiens) (UniProt P17676); experiment: ATG_C_EBP_CIS: Attagene CIS-FACTORIAL HepG2 Assay for human CCAAT/Enhancer Binding Protein (C/EBP) beta (AID 2282927); details: HepG2 Attagene cis-factorial transcription factor reporter; actives raise or lower the signal
CCAAT/enhancer-binding protein beta (Homo sapiens), sequence (P17676 whole entry, looked up): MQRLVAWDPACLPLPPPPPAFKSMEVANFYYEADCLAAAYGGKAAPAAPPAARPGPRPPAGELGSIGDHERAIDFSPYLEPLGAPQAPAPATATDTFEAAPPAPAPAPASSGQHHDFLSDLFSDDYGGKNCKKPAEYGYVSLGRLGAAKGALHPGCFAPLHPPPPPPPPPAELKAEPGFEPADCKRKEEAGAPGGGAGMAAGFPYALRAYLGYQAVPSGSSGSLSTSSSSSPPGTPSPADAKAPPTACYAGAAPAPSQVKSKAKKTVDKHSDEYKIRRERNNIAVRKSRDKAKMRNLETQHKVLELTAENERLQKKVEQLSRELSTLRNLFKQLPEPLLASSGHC
How it was run: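 Changes in reporter mRNA, rather than exogenous chimeric receptor activity, reflect native C/EBP signalling in transfected HepG2 cells dosed for 24 h; transcripts are detected by RT-PCR and capillary electrophoresis.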

[3] = ATG_DR4_LXR_CIS: Attagene CIS-FACTORIAL HepG2 Assay for human Liver X Receptor (LXR), DR4 submotif (AID 2282929); details: HepG2 Attagene DR4 cis-reporter, mRNA transcription; actives raise or lower the signal
How it was run: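 HepG2 cells were transiently transfected with multiple cis-regulated reporter units and dosed for 24 hours. The DR4 reporter mRNA was quantified by RT-PCR, 6-FAM labelling and capillary electrophoresis. Bidirectional fits used DMSO as baseline.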

[4] = biological target: Aryl hydrocarbon receptor (Homo sapiens) (UniProt P35869); experiment: ATG_Ahr_CIS: Attagene CIS-FACTORIAL HepG2 Assay for human Aryl Hydrocarbon Receptor (Ahr) (AID 2282930); details: HepG2 AhR cis-factorial reporter transcription; actives raise or lower the signal
Aryl hydrocarbon receptor (Homo sapiens), sequence (P35869 whole entry, looked up): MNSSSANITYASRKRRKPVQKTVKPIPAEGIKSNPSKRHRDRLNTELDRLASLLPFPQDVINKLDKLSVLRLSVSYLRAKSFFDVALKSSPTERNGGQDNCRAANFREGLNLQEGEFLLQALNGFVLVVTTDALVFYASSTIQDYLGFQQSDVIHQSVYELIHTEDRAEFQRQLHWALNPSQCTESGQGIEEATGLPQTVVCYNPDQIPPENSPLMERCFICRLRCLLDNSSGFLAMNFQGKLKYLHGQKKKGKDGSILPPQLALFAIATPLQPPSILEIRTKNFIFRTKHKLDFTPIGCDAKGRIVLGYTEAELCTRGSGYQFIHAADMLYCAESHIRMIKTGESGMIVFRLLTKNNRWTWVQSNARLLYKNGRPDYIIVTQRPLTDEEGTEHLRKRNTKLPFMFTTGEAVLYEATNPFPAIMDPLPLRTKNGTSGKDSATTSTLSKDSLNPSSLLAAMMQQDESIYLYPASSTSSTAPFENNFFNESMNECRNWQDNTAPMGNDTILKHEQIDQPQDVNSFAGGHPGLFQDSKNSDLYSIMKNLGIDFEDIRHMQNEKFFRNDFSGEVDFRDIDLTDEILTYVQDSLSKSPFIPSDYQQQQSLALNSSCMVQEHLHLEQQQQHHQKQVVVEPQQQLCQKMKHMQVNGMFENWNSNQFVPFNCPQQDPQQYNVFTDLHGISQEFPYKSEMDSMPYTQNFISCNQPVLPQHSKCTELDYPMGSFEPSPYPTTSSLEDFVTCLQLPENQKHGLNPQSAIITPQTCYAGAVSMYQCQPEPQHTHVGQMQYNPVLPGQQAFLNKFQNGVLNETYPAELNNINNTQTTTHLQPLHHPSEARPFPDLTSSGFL
How it was run: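 HepG2, transient MRTU (cis) transfection, 24 h exposure. RNA → cDNA → PCR → 6-FAM primer extension → HpaI 2 h 37 C → CE. Fit: bidirectional, DMSO baseline.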

[5] = ATG_AP_1_CIS: Attagene CIS-FACTORIAL HepG2 Assay for human Activator Protein 1 (AP-1) (AID 2282931); details: HepG2 Attagene cis-factorial AP-1 reporter mRNA; actives raise or lower the signal
How it was run: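 HepG2 cells transiently transfected with cis-element-driven reporter transcription units, dosed for 24 hours. Reporter mRNA measured by RT-PCR, 6-FAM labelling, HpaI digestion and capillary electrophoresis. Bidirectional fitting against DMSO baseline.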

[6] = ATG_AP_2_CIS: Attagene CIS-FACTORIAL HepG2 Assay for human Activator Protein 2 (AP-2) (AID 2282932); details: HepG2 AP-2 cis-reporter, Attagene transcription factor profiling; actives raise or lower the signal
How it was run: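 Endogenous transcription factor activity is reported through transfected multiplex reporter constructs in HepG2, after 24 h of compound exposure. Transcripts were quantified by RT-PCR and capillary electrophoresis of fluorescent fragments. Bidirectional fit against DMSO.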

[7] = ATG_BRE_CIS: Attagene CIS-FACTORIAL HepG2 Assay for human Bone Morphogenetic Protein (BMP) Response Element (BRE) (AID 2282933); details: HepG2 BMP response element reporter, Attagene transcription factor profiling; actives raise or lower the signal
How it was run: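 Endogenous transcription factor activity at a BMP response element was monitored in transfected HepG2 cells 24 h after dosing. Fluorescent RT-PCR products were resolved by capillary electrophoresis, and activity was fitted in both directions versus DMSO.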

[8] = biological target: Transcription factor E2F1 (Homo sapiens) (UniProt Q01094); experiment: ATG_E2F_CIS: Attagene CIS-FACTORIAL HepG2 Assay for human E2F Transcription Factor 1 (AID 2282935); details: HepG2 Attagene cis-reporter, E2F reporter RNA transcripts; actives raise or lower the signal
Transcription factor E2F1 (Homo sapiens), sequence (Q01094 whole entry, looked up): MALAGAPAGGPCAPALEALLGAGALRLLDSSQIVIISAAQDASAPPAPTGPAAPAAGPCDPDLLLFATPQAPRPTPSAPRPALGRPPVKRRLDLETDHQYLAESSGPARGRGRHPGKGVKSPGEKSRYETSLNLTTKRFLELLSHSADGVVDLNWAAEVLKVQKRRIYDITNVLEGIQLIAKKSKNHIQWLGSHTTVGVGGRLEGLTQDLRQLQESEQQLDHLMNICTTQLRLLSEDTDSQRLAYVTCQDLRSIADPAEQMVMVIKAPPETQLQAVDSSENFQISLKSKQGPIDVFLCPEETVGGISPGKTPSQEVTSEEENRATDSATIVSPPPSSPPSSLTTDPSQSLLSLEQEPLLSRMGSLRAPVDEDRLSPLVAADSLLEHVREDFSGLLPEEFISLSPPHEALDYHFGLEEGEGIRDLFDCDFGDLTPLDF
How it was run: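 Gain or loss of reporter transcript, fitted against DMSO, reflects E2F1-driven transcription. Transiently transfected HepG2 dosed 24 h before RNA isolation. Quantified by fluorescent RT-PCR products separated by capillary electrophoresis.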

[9] = ATG_E_Box_CIS: Attagene CIS-FACTORIAL HepG2 Assay for human Enhancer Box (E-box) (AID 2282936); details: HepG2 E-box cis-reporter transcription, actives raise or lower the signal
How it was run: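 E-box-driven reporter transcripts measured in transiently transfected HepG2 after 24 h exposure: RNA reverse-transcribed, PCR-amplified, fluorescently labelled, digested and resolved by capillary electrophoresis. Gain or loss relative to DMSO.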

[10] = ATG_M_61_CIS: Attagene CIS-FACTORIAL HepG2 Assay for M61 Transcription Factor (Internal Marker) (AID 2282937); details: HepG2 Attagene CIS-FACTORIAL M61 internal marker reporter; actives raise or lower the signal
How it was run: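 HepG2 cells transiently transfected with multiplexed cis-promoter reporter units reporting endogenous transcription factor activity, measured 24 h after dosing. Reporter mRNA quantified by RT-PCR and capillary electrophoresis; bidirectional fit against DMSO baseline.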

[11] = ATG_EGR_CIS: Attagene CIS-FACTORIAL HepG2 Assay for human Early Growth Response 1 (EGR1) (AID 2282938); details: HepG2 Attagene CIS-FACTORIAL EGR reporter mRNA; actives raise or lower the signal
How it was run: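 HepG2 cells transiently transfected with cis-element-driven multiplexed reporter units, dosed for 24 h. EGR1-element reporter mRNA quantified by RT-PCR, 6-FAM labelling, HpaI digestion and capillary electrophoresis; bidirectional fit versus DMSO.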

[12] = ATG_M_19_CIS: Attagene CIS-FACTORIAL HepG2 Assay for M19 Transcription Factor (Internal Marker) (AID 2282939); details: HepG2 Attagene CIS-FACTORIAL M19 internal marker reporter; actives raise or lower the signal
How it was run: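 Background-control endpoint from a multiplexed HepG2 reporter panel. Cells carrying cis-regulated reporter constructs are treated 24 h, then reporter transcripts are amplified, fluorescently labelled and sized by capillary electrophoresis. DMSO defines baseline.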

[13] = biological target: Hepatocyte nuclear factor 3-beta (Homo sapiens) (UniProt Q9Y261); experiment: ATG_FoxA2_CIS: Attagene CIS-FACTORIAL HepG2 Assay for human Forkhead box A2 (FOXA2) (AID 2282942); details: HepG2 cis-reporter transcription factor activity, 24 h; actives raise or lower the signal
Hepatocyte nuclear factor 3-beta (Homo sapiens), sequence (Q9Y261 whole entry, looked up): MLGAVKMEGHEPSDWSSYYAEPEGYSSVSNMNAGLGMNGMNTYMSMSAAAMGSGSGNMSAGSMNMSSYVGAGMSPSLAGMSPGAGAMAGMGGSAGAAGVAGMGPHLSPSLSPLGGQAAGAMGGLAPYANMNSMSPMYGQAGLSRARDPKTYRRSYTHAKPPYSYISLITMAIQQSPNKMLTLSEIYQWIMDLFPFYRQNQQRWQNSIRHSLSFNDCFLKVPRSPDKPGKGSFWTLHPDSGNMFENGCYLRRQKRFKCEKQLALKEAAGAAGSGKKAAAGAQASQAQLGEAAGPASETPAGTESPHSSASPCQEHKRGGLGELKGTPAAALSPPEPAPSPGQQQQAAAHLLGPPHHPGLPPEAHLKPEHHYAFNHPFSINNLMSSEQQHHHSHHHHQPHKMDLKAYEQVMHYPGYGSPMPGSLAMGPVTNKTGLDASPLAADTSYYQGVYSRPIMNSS
How it was run: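 HepG2 transiently transfected with a multiplexed cis-promoter reporter library read endogenous FOXA2 activity. After 24 h compound exposure, reporter mRNA was quantified by RT-PCR, HpaI digestion and capillary electrophoresis. Bidirectional fit against DMSO.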

[14] = ATG_FoxO_CIS: Attagene CIS-FACTORIAL HepG2 Assay for human Forkhead box O (FoxO) (AID 2282943); details: HepG2 Attagene cis-reporter, FoxO element, mRNA; actives raise or lower the signal
How it was run: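 Human hepatoma HepG2 cells carry transiently introduced reporter transcription units controlled by cis promoter elements. Chemical treatment lasted 24 h, and mRNA signal was compared with DMSO.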

[15] = ATG_GATA_CIS: Attagene CIS-FACTORIAL HepG2 Assay for human GATA Binding Protein (AID 2282944); details: HepG2 GATA cis-element reporter, Attagene multiplex mRNA; actives raise or lower the signal
How it was run: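 Endogenous transcription factor activity was captured through cis-promoter-driven reporters in transfected HepG2 cells. After 24 h exposure, reporter transcripts were quantified by RT-PCR with fluorescent capillary electrophoresis, and responses fitted both directions against DMSO.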

[16] = ATG_GLI_CIS: Attagene CIS-FACTORIAL HepG2 Assay for human Zinc Finger Protein GLI1 (AID 2282945); details: HepG2, Attagene cis-factorial reporter mRNA, GLI element; actives raise or lower the signal
How it was run: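 Bidirectional curve fits relative to DMSO, using reporter mRNA levels from RT-PCR plus capillary electrophoresis. Cells were HepG2 transiently carrying cis-regulated reporter constructs, harvested 24 h after dosing.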

[17] = ATG_Ets_CIS: Attagene CIS-FACTORIAL HepG2 Assay for human Erythroblast Transformation Specific (ETS) (AID 2282941); details: HepG2 ETS cis-reporter transcription, actives raise or lower the signal
How it was run: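 RT-PCR/capillary electrophoresis fluorescence read-out of reporter mRNA; HepG2 transient multi-reporter transfection; 24 h compound exposure; gain or loss of signal fitted bidirectionally relative to DMSO.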

[18] = biological target: Retinoic acid receptor alpha (Homo sapiens) (UniProt P10276); experiment: ATG_DR5_RAR_CIS: Attagene CIS-FACTORIAL HepG2 Assay for human Retinoic Acid Receptor Alpha (RARE), DR5 submotif (AID 2282934); details: HepG2 Attagene cis-factorial RARE DR5 reporter, mRNA; actives raise or lower the signal
Retinoic acid receptor alpha (Homo sapiens), sequence (P10276 whole entry, looked up): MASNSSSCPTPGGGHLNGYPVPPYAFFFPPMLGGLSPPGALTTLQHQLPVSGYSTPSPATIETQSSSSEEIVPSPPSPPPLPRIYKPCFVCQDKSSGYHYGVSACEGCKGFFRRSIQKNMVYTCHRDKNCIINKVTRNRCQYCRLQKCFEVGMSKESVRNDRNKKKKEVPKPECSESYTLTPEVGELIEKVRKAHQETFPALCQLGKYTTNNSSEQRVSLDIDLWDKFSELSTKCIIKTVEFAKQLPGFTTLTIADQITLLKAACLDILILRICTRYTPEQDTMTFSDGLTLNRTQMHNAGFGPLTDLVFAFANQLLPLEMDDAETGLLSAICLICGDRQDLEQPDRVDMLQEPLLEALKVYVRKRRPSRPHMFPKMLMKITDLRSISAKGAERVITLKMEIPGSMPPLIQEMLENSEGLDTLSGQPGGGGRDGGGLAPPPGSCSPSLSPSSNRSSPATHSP
How it was run: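 HepG2, transient cis-reporter transfection, 24 h exposure. mRNA readout: RT-PCR, FAM label, HpaI cut, capillary electrophoresis. DMSO baseline, gain/loss fitting.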

[19] = ATG_ERE_CIS: Attagene CIS-FACTORIAL HepG2 Assay for Estrogen Response Element (ERE) (AID 2282940); details: HepG2 ERE cis-reporter, Attagene RNA transcript; actives raise or lower the signal
How it was run: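 Cells used were human hepatoma HepG2, transfected with multiple reporter transcription units under cis-regulatory promoters. Reporter mRNA, read 24 h post-dosing via fluorescent RT-PCR products on capillary electrophoresis, was fitted bidirectionally relative to DMSO.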

[20] = ATG_CMV_CIS: Attagene CIS-FACTORIAL HepG2 Assay for human CMV (Internal Marker) (AID 2282928); details: HepG2 CMV promoter reporter, transcription factor profiling; actives raise or lower the signal;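 also: endpoint acts as a background internal control marker rather than a target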
How it was run: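 Readout: fluorescent reporter cDNA fragments separated by capillary electrophoresis after RT-PCR and HpaI cut. Cells: HepG2 carrying transfected cis-promoter reporter constructs, dosed 24 h. Endpoint serves as background internal-marker control, fit bidirectionally versus DMSO.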

Measured: AC50

CC(C)C[C@H]1C(=O)N2CCC[C@H]2[C@]2(O)O[C@](NC(=O)[C@@H]3C=C4c5cccc6[nH]c(Br)c(c56)C[C@H]4N(C)C3)(C(C)C)C(=O)N12
active: [3] 7.76 µM | [11] 1.65 µM
not listed: [17] | [18] | [19] | [20]
inactive: all other assays above

Clc1ccc(Cl)c(Cl)c1Cl
active: [4] 31.7 µM
not listed: [6] | [18] | [19] | [20]
inactive: all other assays above

COc1cc(C(C)(C)C)c(O)c(C(C)(C)C)c1
not listed: [18] | [19] | [20]
inactive: all other assays above

Nc1ccc(S(N)(=O)=O)cc1
not listed: [13] | [18] | [19] | [20]
inactive: all other assays above

O=C(O)CCCCCCCC(=O)O
not listed: [19] | [20]
inactive: all other assays above

CNC(=O)Oc1ccc2c(c1)[C@]1(C)CCN(C)[C@@H]1N2C
not listed: [14] | [18] | [20]
inactive: all other assays above

NNc1nc(-c2ccc(N)cc2)cs1
not listed: [4] | [5] | [6] | [13] | [18]
inactive: all other assays above

CC(C)=CCC/C(C)=C/COC=O
not listed: [4] | [5] | [6] | [13] | [19]
inactive: all other assays above

[Ca+2]
not listed: [9] | [12] | [18] | [19] | [20]
inactive: all other assays above

Clc1ccc2c(c1)C(N1CCNCC1)=Nc1ccccc1O2
active: [2] 51 µM | [4] 41.1 µM | [11] 26.6 µM
not listed: [9] | [12] | [13] | [18] | [20]
inactive: all other assays above

O=[N+]([O-])c1ccc(Nc2ccc(Nc3ccccc3)c(S(=O)(=O)O)c2)c([N+](=O)[O-])c1
active: [3] 100 µM | [4] 31.9 µM | [5] 147 µM | [11] 100 µM
not listed: [12] | [17] | [18] | [19] | [20]
inactive: all other assays above

CN(C)C(=N)N=C(N)N
not listed: [5] | [17] | [18] | [19] | [20]
inactive: all other assays above

CC1(C)C(=O)N(Br)C(=O)N1Cl
not listed: [19] | [20]
inactive: all other assays above

CCCCCOC(=O)CCC
not listed: [18] | [19] | [20]
inactive: all other assays above

From PubChem BioAssay (EPA / NIEHS)
